Laboratory results published in PubChem BioAssay.
The source made the active and inactive calls. Unless noted, the rule behind the calls is not given here.

target: Dihydroorotate dehydrogenase (quinone), mitochondrial (Plasmodium falciparum (isolate 3D7)) (UniProt Q08210); test: PfDHODH enzyme inhibitors, primary screen, biochemical, C-terminal His tag, absorbance 600 nm (AID 1175); details: DCIP absorbance 600 nm, higher = more signal, called active from +8 up or from −8 down;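 note: recombinant parasite enzyme with a five histidine tag at its C terminus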
Note: test concentration not given here.

Sequence of Dihydroorotate dehydrogenase (quinone), mitochondrial (Plasmodium falciparum (isolate 3D7)) (Q08210 whole entry, looked up): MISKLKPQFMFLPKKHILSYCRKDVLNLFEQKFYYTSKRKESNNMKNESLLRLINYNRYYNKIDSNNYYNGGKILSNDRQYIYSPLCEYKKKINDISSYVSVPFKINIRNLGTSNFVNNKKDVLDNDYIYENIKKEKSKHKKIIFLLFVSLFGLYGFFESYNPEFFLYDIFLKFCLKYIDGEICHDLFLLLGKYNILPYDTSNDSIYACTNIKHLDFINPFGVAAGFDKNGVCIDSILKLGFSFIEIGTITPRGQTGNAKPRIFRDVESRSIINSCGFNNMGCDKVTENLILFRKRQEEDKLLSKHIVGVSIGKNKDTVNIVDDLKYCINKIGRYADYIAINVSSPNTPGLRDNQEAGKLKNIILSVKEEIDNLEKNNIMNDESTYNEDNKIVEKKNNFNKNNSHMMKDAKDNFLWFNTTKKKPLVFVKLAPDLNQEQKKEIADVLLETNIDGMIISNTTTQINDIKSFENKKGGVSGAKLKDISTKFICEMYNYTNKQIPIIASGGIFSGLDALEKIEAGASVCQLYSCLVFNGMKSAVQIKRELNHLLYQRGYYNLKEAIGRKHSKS

SMILES | composite z-score
COc1ccc([Si](C)(C)[C@H]2[C@H](CCn3cc(CCO)nn3)O[C@@]3(C(=O)N(Cc4cccc(N5C(=O)c6cccc7cccc5c67)c4)c4ccccc43)[C@@H]2C)cc1 | -0.455 (inactive)
COC(=O)[C@@]1(Cc2ccc(F)cc2)[C@H]2c3cc(C(=O)N4CCCC4)n(Cc4ccccc4)c3C[C@H]2CN1C(=O)c1ccccc1 | 0.335 (inactive)
CCC[C@@H]1C[C@@]1(CCC)[C@@H](NC(=O)c1ccco1)c1ccc(Cl)cc1 | -0.152 (inactive)
C[C@@]1([C@@H](NC(=O)c2cccs2)c2ccc(-c3ccccc3)cc2)C[C@H]1C1CCCCC1 | -3.3 (inactive)
O=C1O[C@H](c2ccccc2)[C@H](c2ccccc2)N2[C@H]1[C@@H](C(=O)N1CCN(c3ncccn3)CC1)[C@]1(C(=O)Nc3ccc(C#CCCO)cc31)[C@H]2c1ccccc1OCCO | -0.49 (inactive)
C=C(COC)C(=O)CC[C@H](OC(=O)c1ccccc1-c1ccccc1C(=O)O)c1ccc(CO)o1 | -1.39 (inactive)
COCC(=C=CC[C@@H](O)c1ccccc1OCCO)C[C@@H](O)c1ccccn1 | -10.8 (active)
COC(=O)C(CC#Cc1ccc2c(c1)[C@]1(C(=O)N2)[C@H](c2ccc(OCCO)cc2)N2[C@H](c3ccccc3)[C@H](c3ccccc3)OC(=O)[C@H]2[C@@H]1C(=O)O)C(=O)OC | -16.3 (active)
COCCCNC(=O)[C@]1(Cc2ccccc2CN=[N+]=[N-])N=C(c2ccc(OCCCO)cc2)O[C@@H]1c1ccccc1CN=[N+]=[N-] | 0.502 (inactive)
C=C(C(=O)CC[C@H](OC(=O)c1cccnc1)c1ccc(OCCO)cc1)C(C)C | 0.349 (inactive)
CC(C)CNC(=O)[C@@]1(C)c2ccccc2C(=O)N(Cc2ccccc2)[C@H]1c1ccc(CO)cc1 | -0.362 (inactive)
CC(C)(C)OC(=O)CC[C@]1(C(=O)O)COC(c2ccc(OCCCO)cc2)=N1 | -0.055 (inactive)
COc1ccc([Si](C)(C)[C@@H]2[C@@H](CC(=O)N(CCO)Cc3ccccc3)O[C@]3(C(=O)N(Cc4ccc(N5CCOC5=O)cc4)c4ccccc43)[C@H]2C)cc1 | -0.0014 (inactive)
CCCCC=C[C@@H](NC(=O)CCc1ccccc1)c1ccccc1 | -0.739 (inactive)
C=C(/C(=C/C[C@@H](OC(=O)c1ccncc1)c1ccccc1OCCO)c1cnc2ccccc2c1)C(C)C | -6.99 (inactive)
C=C(CCCC)/C(=C/C[C@@H](OC(=O)c1ccncc1)c1ccccc1OCCO)c1cc(C(=O)OC)ccc1OC | -0.455 (inactive)
CC(C)N1C(=O)c2ccccc2[C@](C)(C(=O)O)[C@@H]1c1ccc(CO)cc1 | -0.218 (inactive)
COC(=O)[C@@]1(Cc2ccc(OC)cc2)[C@H]2c3cc(C(=O)N(C)C)n(Cc4cc(C)n(C)n4)c3C[C@H]2CN1C(=O)c1ccccc1 | -0.546 (inactive)

test system: not listed separately; test: P. aeruginosa biofilm formation inhibitors, primary screen, strain PAO1, LB-PBS medium, absorbance 600 nm (AID 1176); details: P. aeruginosa PAO1 growth/biofilm, A600, 12 h; higher = more signal

SMILES | z-score
CN(C)C(=O)[C@@]1(CCS(=O)(=O)c2ccccc2)N=C(c2ccc(OCCCO)cc2)O[C@H]1c1ccccc1CN=[N+]=[N-] | -0.385 (inactive)
Cc1ccc(S[C@]2(C(=O)NCc3ccccc3)CC(=O)N(C3Cc4ccccc4C3)[C@@H]2c2ccc(CO)cc2I)cc1 | 0.761 (inactive)
C=C(C)[C@@H]1CC=C(C(O)C2C=CC3C(=O)N(C4CCCCC4)C(=O)C3N2Nc2ccc(OC)cc2)CC1 (some centres undefined) | 0.987 (inactive)
CC(C)(C)N1CC=CC23O[C@@H]4C=CCCOC(=O)C4[C@H]2C(=O)N(CCCO)[C@@H]3C1=O (some centres undefined) | -0.193 (inactive)
CN(C)C(=O)[C@]1(Cc2ccccc2N=[N+]=[N-])N=C(c2ccc(OCCCO)cc2)O[C@@H]1c1ccccc1CN=[N+]=[N-] | -0.165 (inactive)
COC(=O)[C@@]1(Cc2ccc(OC)cc2)[C@H]2c3cc(C(=O)N4CCCC4)n(Cc4ccc(C)o4)c3C[C@H]2CN1C(=O)c1ccccc1 | 0.411 (inactive)
[N-]=[N+]=NCc1ccccc1C[C@]1(C(=O)NCCN2CCOCC2)N=C(c2ccc(OCCCO)cc2)O[C@H]1c1ccccc1 | 0.193 (inactive)
CCCCCCC#C[Si](O[C@H](c1ccccc1)c1cn(Cc2cccc(Cl)c2)nn1)(C(C)C)C(C)C | 0.101 (inactive)
COCCOC(=O)N1C(=O)[C@@]2(c3cc(C#CC4(O)CCCCCC4)ccc31)[C@H](C(=O)N1CCN(c3ncccn3)CC1)[C@H]1C(=O)O[C@H](c3ccccc3)[C@H](c3ccccc3)N1[C@@H]2c1ccc(O)cc1 | 0.545 (inactive)
COc1ccc(C(=O)Nc2ccc3c(c2)[C@]2(O[C@@H](CCO)[C@H]([Si](C)(C)c4ccc(OC)cc4)[C@H]2C)C(=O)N3Cc2ccccc2)cc1 | 1.55 (inactive)
COc1ccc([Si](C)(C)[C@@H]2[C@@H](CCO)O[C@]3(C(=O)N(Cc4ccccc4)c4ccc(N5CCCCC5=O)cc43)[C@H]2C)cc1 | -0.565 (inactive)
C#CCNS(=O)(=O)N(C)C | -0.218 (inactive)
COCCCNC(=O)[C@]1(CCS(=O)(=O)c2ccccc2)N=C(c2ccc(OCCCO)cc2)O[C@@H]1c1ccccc1 | -0.0304 (inactive)
CC(=O)NCCCC[C@@H]1NC(=O)[C@@H]2C[C@H](C(=O)NCCCC[N+](C)(C)C)[C@H](c3cccc(OCCO)c3)N2C1=O | 0.876 (inactive)
CCCC[C@@H](O)C1=C(COc2ccccc2)Cn2c(=O)n(-c3ccccc3)c(=O)n2[C@H]1CO | 0.789 (inactive)
C=CCOC(=O)[C@H]1[C@@H]2C(=O)O[C@@H](c3ccccc3)[C@@H](c3ccccc3)N2[C@@H](c2ccc(OCCOC(=O)[C@H]3C[C@H]4C(=O)N[C@@H](CCCCN(C)C)C(=O)N4[C@H]3c3ccc(O)cc3)cc2)[C@]12C(=O)Nc1ccccc12 | -0.723 (inactive)
C=CCNC(=O)[C@H]1[C@@H]2C(=O)O[C@@H](c3ccccc3)[C@@H](c3ccccc3)N2[C@@H](c2ccc(OCCO)cc2)[C@]12C(=O)N(C(=O)OCCOC)c1ccc(C#CC3=CCCCC3)cc12 | 2.06 (inactive)
COC(=O)[C@@]1(Cc2ccccc2)[C@H]2c3cc(C(=O)N4CCCC4)n(Cc4ccc(OC(F)(F)F)cc4)c3C[C@H]2CN1C(=O)c1ccccc1 | 0.632 (inactive)

SMILES | z-score
COc1ccc([Si](C)(C)[C@H]2[C@H](CCn3cc(CCO)nn3)O[C@@]3(C(=O)N(Cc4cccc(N5C(=O)c6cccc7cccc5c67)c4)c4ccccc43)[C@@H]2C)cc1 | 1.76 (inactive)
COC(=O)[C@@]1(Cc2ccc(F)cc2)[C@H]2c3cc(C(=O)N4CCCC4)n(Cc4ccccc4)c3C[C@H]2CN1C(=O)c1ccccc1 | -0.526 (inactive)
CCC[C@@H]1C[C@@]1(CCC)[C@@H](NC(=O)c1ccco1)c1ccc(Cl)cc1 | 0.439 (inactive)
C[C@@]1([C@@H](NC(=O)c2cccs2)c2ccc(-c3ccccc3)cc2)C[C@H]1C1CCCCC1 | 2.3 (inactive)
O=C1O[C@H](c2ccccc2)[C@H](c2ccccc2)N2[C@H]1[C@@H](C(=O)N1CCN(c3ncccn3)CC1)[C@]1(C(=O)Nc3ccc(C#CCCO)cc31)[C@H]2c1ccccc1OCCO | 1.34 (inactive)
C=C(COC)C(=O)CC[C@H](OC(=O)c1ccccc1-c1ccccc1C(=O)O)c1ccc(CO)o1 | 1.85 (inactive)
COCC(=C=CC[C@@H](O)c1ccccc1OCCO)C[C@@H](O)c1ccccn1 | 0.354 (inactive)
COC(=O)C(CC#Cc1ccc2c(c1)[C@]1(C(=O)N2)[C@H](c2ccc(OCCO)cc2)N2[C@H](c3ccccc3)[C@H](c3ccccc3)OC(=O)[C@H]2[C@@H]1C(=O)O)C(=O)OC | 2.28 (inactive)
COCCCNC(=O)[C@]1(Cc2ccccc2CN=[N+]=[N-])N=C(c2ccc(OCCCO)cc2)O[C@@H]1c1ccccc1CN=[N+]=[N-] | 1.29 (inactive)
C=C(C(=O)CC[C@H](OC(=O)c1cccnc1)c1ccc(OCCO)cc1)C(C)C | 0.273 (inactive)
CC(C)CNC(=O)[C@@]1(C)c2ccccc2C(=O)N(Cc2ccccc2)[C@H]1c1ccc(CO)cc1 | -0.273 (inactive)
CC(C)(C)OC(=O)CC[C@]1(C(=O)O)COC(c2ccc(OCCCO)cc2)=N1 | -0.596 (inactive)
COc1ccc([Si](C)(C)[C@@H]2[C@@H](CC(=O)N(CCO)Cc3ccccc3)O[C@]3(C(=O)N(Cc4ccc(N5CCOC5=O)cc4)c4ccccc43)[C@H]2C)cc1 | 1.77 (inactive)
CCCCC=C[C@@H](NC(=O)CCc1ccccc1)c1ccccc1 | 1.16 (inactive)
C=C(/C(=C/C[C@@H](OC(=O)c1ccncc1)c1ccccc1OCCO)c1cnc2ccccc2c1)C(C)C | 0.485 (inactive)
C=C(CCCC)/C(=C/C[C@@H](OC(=O)c1ccncc1)c1ccccc1OCCO)c1cc(C(=O)OC)ccc1OC | 0.506 (inactive)
CC(C)N1C(=O)c2ccccc2[C@](C)(C(=O)O)[C@@H]1c1ccc(CO)cc1 | 0.332 (inactive)
COC(=O)[C@@]1(Cc2ccc(OC)cc2)[C@H]2c3cc(C(=O)N(C)C)n(Cc4cc(C)n(C)n4)c3C[C@H]2CN1C(=O)c1ccccc1 | 0.992 (inactive)
